From PubChem BioAssay
Sampled rows, rich in hits. Any-hit rate of the full collection: about 4.8%.
NALP1 yeast inh = NALP1 inflammasome inhibitors in reconstituted yeast, colorimetric, S. cerevisiae, triplicate retest; AID 2071, 2009; S. cerevisiae NALP1/ASC/caspase-1 growth, X-gal OD620, 72 h; inhibition, % at 10 µM; 280,000 compounds, 0.61% hits; in the data active = inhibition mostly above about 24%, no sharp cut-off; inactive = mostly below about 32%
tim23-1 inh = growth inhibitors of tim23-1 mutant yeast, primary screen, luminescence, uHTS; S. cerevisiae tim23-1 growth, BacTiter-Glo luminescence, 24 h; inhibition, % at 20 µM; 330,000 compounds, 1.3% hits; AID 463212, 2010;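 active = growth inhibition of the mutant yeast at or above 50%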;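 note: temperature-sensitive mutant grown at 25 °C; plate controls were DMSO-treated mutant yeast for no effect and medium wells lacking yeast for full effect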
PfHsp90 yeast 2 = growth inhibition of PfHsp90-expressing yeast, primary screen, antimalarial PfHsp90 inhibitor project, S. cerevisiae, BacTiter-Glo luminescence, single point, set 2; BacTiter-Glo ATP, 48 h; yeast lacking PDR1 and PDR3 efflux regulators; inhibition, % at 9.4 µM; 310,000 compounds, 0.32% hits; AID 504621, 2011;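 active = every replicate shows inhibition above about 80%, whatever the replicate mean, limit read from the data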;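 note: 0% = DMSO neutral controls and 100% = 20 µM radicicol positive controls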
TIM10 inh = growth inhibitors of isogenic TIM10 control yeast, primary screen, counter-screen for tim10-1 yeast inhibitor project, luminescence, uHTS; inhibition, % at 10 µM; S. cerevisiae TIM10 strain growth, BacTiter-Glo luminescence, 24 h; AID 463195, 2010; 330,000 compounds, 1.4% hits;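 active = inhibition of 40% or more at the single tested concentration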;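 note: wild-type TIM10 isogenic control strain grown at permissive 25 °C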
SKKanGAS inh = S. pyogenes SKKanGAS growth inhibitors in kanamycin, primary screen, streptokinase expression inhibitor project, SKKanGAS strain, BacTiter-Glo luminescence; 6 h; inhibition, % at 7.5 µM; 300,000 compounds, 1.3% hits; AID 1662, 2009;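 active = mean replicate score, as percent of positive control median, at least 50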;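 note: strain carries kanamycin resistance gene driven by streptokinase promoter and grows in 40 µg/ml kanamycin; loss of luminescence reflects streptokinase promoter inhibition or plain growth inhibition; 0% = median of DMSO wells and 100% = positive control at its reference dose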
tim10-1 inh = growth inhibitors of tim10-1 mutant yeast, primary screen, luminescence, uHTS | S. cerevisiae tim10-1 ts strain growth, BacTiter-Glo, 24 h | inhibition, % at 20 µM | 330,000 compounds, 2.2% hits;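 active = inhibition of at least 40%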;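 note: mutant grown at 25 °C; 0% = DMSO wells with yeast and 100% = wells holding no yeast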
tim10-1 confirm = growth inhibitors of tim10-1 mutant yeast, confirmation, single concentration, luminescence, S. cerevisiae | shares compounds with tim10-1 inh | S. cerevisiae tim10-1 ts strain growth, BacTiter-Glo, 24 h | inhibition, % at 20 µM | 7,400 compounds, 56% hits;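 active = inhibition of yeast growth at or above a set limit in either of two repeat tests at 20 µM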;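 note: tim10-1 mutant grown at permissive 25 °C to find synthetic lethal compounds; 0% = DMSO yeast wells and 100% = medium wells without yeast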
* marks the source's active call; other numbers are inactive results; . = not tested or not shown.

SMILES | NALP1 yeast inh | tim23-1 inh | PfHsp90 yeast 2 | TIM10 inh | SKKanGAS inh | tim10-1 inh | tim10-1 confirm
CN(CC(=O)Nc1cccc(C(F)(F)F)c1)Cc1ccccc1 | 8 | 17 | -24 | -1 | 1 | 14 | .
CCN(CC)C(=S)NC(=O)c1ccc(OC)c(Br)c1 | 25 | 27 | -9 | 18 | 3 | 44* | 19
CCC(=NCc1ccccc1)c1c(C(F)(F)F)[nH]n(-c2nc3ccccc3s2)c1=O | 33 | 38 | 3 | 18 | 13 | 46* | 35*
CCC(c1nnc(SCC(=O)N(C)c2ccccc2)n1Cc1ccccc1)N(C)C (stereo not given) | 9 | 13 | 10 | 4 | 3 | 6 | .
O=C(Nc1ccc(CN2CCOCC2)cc1)c1ccc(Br)o1 | 14 | 19 | 0 | 8 | 0 | -6 | .
COCCCN(C)C1CCN(C(=O)Nc2ccc(F)cc2)CC1 | 4 | -11 | 2 | -1 | 3 | -18 | .
C/C(CC(=O)Nc1ccc2c(c1)OCO2)=N\NC(=O)OC(C)(C)C | 10 | 16 | 8 | 3 | 3 | 0 | .
Cc1cccc(CCNC(=O)c2cccc3c2C(=O)N(C2CCCCC2)C3)c1 | 17 | 39 | -4 | 16 | 2 | 52* | 16
Cc1cc(Cl)c2oc(C(=O)N(C)C3CCOC3)c(C)c2c1 (stereo not given) | 13 | 40 | 2 | -10 | -6 | 41* | -10
O=C(CSc1nc(=O)n2ccccc2n1)NCc1ccccc1Cl | . | 10 | . | -2 | -3 | -10 | .
Cc1ccc(-c2noc(CN(C(=O)C(c3ccccc3)c3ccccc3)C(C)C)n2)cc1 | 20 | 16 | 8 | 17 | 1 | 41* | 25
Oc1ccc(-c2nnc(SCC3CCCCC3)o2)cc1 | 2 | 22 | . | 32 | -2 | 44* | 28
CC[C@H](C)[C@@H](CNC)NC[C@@H](Cc1ccc(O)cc1)NCC(C)(C)C | 26 | -13 | 5 | 7 | 0 | -1 | .
Cn1cccc1C(=O)NC(=O)COC(=O)c1ccc(S(C)(=O)=O)c([N+](=O)[O-])c1 | . | 40 | -5 | 35 | . | 41* | 33*
COc1cc(Cl)ccc1OCc1cc(C(=O)NCC(C)c2ccccc2)no1 (stereo not given) | 7 | 33 | -6 | 14 | 4 | 33 | .
COc1ccc2cc3cc(C(=O)N(C)C4CCCCC4)oc3nc2c1 | -11 | 49 | -5 | 15 | 11 | 45* | -13
COC(=O)C(C)N(c1ccc(C)cc1)S(=O)(=O)c1c(C)[nH]c(=O)[nH]c1=O (stereo not given) | 8 | -4 | 12 | -6 | -2 | -8 | .
Cc1nc([N+](=O)[O-])c(C(=O)OCc2cccc(Br)c2)n1C | 7 | 10 | . | 7 | -1 | 43* | 33*
COc1ccccc1C(=O)Oc1cc(N)n(S(=O)(=O)c2ccccc2)n1 | -51 | 26 | -20 | 29 | 6 | 40 | 24
COC(=O)CNc1cc(S(=O)(=O)N2CCCCC2)ccc1Oc1ccc(C(=O)OC)cc1 | 31 | 29 | -19 | 1 | -5 | 13 | .
Cn1cc(Cl)c(C(=O)Nc2nc3ccccc3s2)n1 | 32 | 40 | -11 | 31 | 5 | 44* | 21
CCOc1ccccc1-n1nnnc1SCC(=O)NCC1(N2CCOCC2)CCCCC1 | . | 26 | 4 | 6 | . | 16 | .
CCOc1cc(C)nc(Oc2ccc(=O)[nH]n2)n1 | 5 | -7 | 4 | 7 | 3 | 11 | .
CCCc1nn(C)c(C(=O)Nc2ccc(CC)cc2)c1Cl | 22 | 20 | 10 | 11 | 2 | 43* | 11
CCCC(c1nnnn1Cc1cccs1)N1CCN(c2ccc(OC)cc2)CC1 (stereo not given) | -16 | 24 | -16 | 31 | -1 | 43* | 16
SMILES | NALP1 yeast inh | tim23-1 inh | PfHsp90 yeast 2 | TIM10 inh | SKKanGAS inh | tim10-1 inh | tim10-1 confirm
COc1ccc(C(=O)NNC2=Nc3cccc4cccc2c34)cc1 | 10 | -8 | -50 | 1 | 38 | -26 | .
O=S(=O)(c1ccc(Oc2ccc(S(=O)(=O)N(CCO)CCO)cc2)cc1)N(CCO)CCO | 13 | -3 | -6 | -1 | -7 | 5 | .
N=C(N)c1ccc(/C=C/c2ccc(C(=N)N)cc2O)cc1 | 6 | 38 | -9 | -22 | 100* | 56* | 70*
CC(C)Cc1nc2sc3c(c2c(=O)n1N)CC(C(C)C)OC3 (stereo not given) | 11 | 5 | 11 | -26 | -5 | -13 | .
Cc1cc2c(C)nc(N/N=C/c3ccc([N+](=O)[O-])cc3)nc2o1 | 23 | . | -17 | . | 4 | . | .
C=CCN(CC=C)C(=S)NC(=O)c1ccc(OC)c(Br)c1 | 11 | 45 | -55 | 25 | 26 | 14 | .
COCCCNC(=O)/C(C#N)=C/c1ccc(F)cc1 | 14 | 48 | -12 | 13 | -10 | 42* | 27
Cc1oc(-c2ccc(Cl)cc2)nc1CS(=O)CC(=O)NC1CCCCC1 (stereo not given) | 5 | 41 | 7 | 32 | -1 | 40* | 33*
O=C(COC(=O)c1ccc2ncsc2c1)Nc1ncc(Cl)cc1Cl | 9 | 14 | 9 | -1 | -13 | 12 | .
O=C(CSc1n[nH]c(-c2ccco2)n1)N1c2ccccc2Sc2ccccc21 | -10 | 28 | . | 6 | -7 | 46* | 24
C[C@H]1CN=C(Nc2ccccc2)N1CCC1CCCCC1 | 31 | -19 | -18 | -6 | 0 | -22 | .
COc1cc(C2N=C(c3ccccc3)NO2)cc(Br)c1O (stereo not given) | 9 | 20 | 19 | 12 | 1 | 8 | .
Cc1nc2nc(CSc3nnc(C)s3)cc(=O)n2[nH]1 | . | -6 | -1 | 2 | -8 | 9 | .
CCN(CC)S(=O)(=O)c1cccc(NC(=O)c2ccc(SC)cc2OC)c1 | 2 | 32 | 27 | 20 | 7 | 43* | 37*
COc1cc(C(=O)NCC2CCCO2)ccc1OCc1ccc(Cl)cc1Cl (stereo not given) | . | 33 | -18 | 18 | 3 | 43* | 30*
Cc1ccc2c(c1)c(N=O)c(O)n2Cc1ccc(Cl)cc1 | 13 | 28 | 3 | 30 | 43 | 49* | 36*
COc1ccc2cc(C3CC(c4ccco4)=NN3S(=O)(=O)c3ccccc3)c(Cl)nc2c1 (stereo not given) | 22 | 21 | 12 | 21 | 14 | 47* | 18
CC(C)N(C(=O)N1CCN(c2ccnc3cc(Cl)ccc23)CC1)C(C)C | 8 | 43 | -20 | 23 | -9 | 40* | 29*
CCC1(c2ccc(Cl)cc2)NC(=O)N(CC(=O)NC2(C#N)CCCCC2)C1=O (stereo not given) | . | 19 | . | 2 | . | 9 | .
CCn1c2c(c3cc(OCC(C)C)ccc31)CCCC2=O | -1 | 17 | -28 | -6 | -8 | -6 | .
